Data published in PubChem BioAssay AID1347074 (Center for Chemical Genomics, University of Michigan, 2019).
Among all 47,000 compounds or so, about 2,800 (6%) were called active. No stated cut-off is given here; in the data, active means z-score above about 3 (passing the limit was not always enough); inactive means the rest. This excerpt belongs to a sample that is enriched for actives.

target: Endoribonuclease Dicer (Homo sapiens) (UniProt Q9UPY3); assay: Dicer cleavage of pre-miR-21 blockers – biochemical, cat-ELCCA, chemiluminescence, primary screen (AID 1347074); conditions: cat-ELCCA pre-miR-21 Dicer processing, at 25 µM, active compounds read high;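 further: plate controls were vehicle for no effect and no enzyme for full effect; higher signal means more uncleaved substrate so more Dicer inhibition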
Sequence (Q9UPY3 whole entry, looked up): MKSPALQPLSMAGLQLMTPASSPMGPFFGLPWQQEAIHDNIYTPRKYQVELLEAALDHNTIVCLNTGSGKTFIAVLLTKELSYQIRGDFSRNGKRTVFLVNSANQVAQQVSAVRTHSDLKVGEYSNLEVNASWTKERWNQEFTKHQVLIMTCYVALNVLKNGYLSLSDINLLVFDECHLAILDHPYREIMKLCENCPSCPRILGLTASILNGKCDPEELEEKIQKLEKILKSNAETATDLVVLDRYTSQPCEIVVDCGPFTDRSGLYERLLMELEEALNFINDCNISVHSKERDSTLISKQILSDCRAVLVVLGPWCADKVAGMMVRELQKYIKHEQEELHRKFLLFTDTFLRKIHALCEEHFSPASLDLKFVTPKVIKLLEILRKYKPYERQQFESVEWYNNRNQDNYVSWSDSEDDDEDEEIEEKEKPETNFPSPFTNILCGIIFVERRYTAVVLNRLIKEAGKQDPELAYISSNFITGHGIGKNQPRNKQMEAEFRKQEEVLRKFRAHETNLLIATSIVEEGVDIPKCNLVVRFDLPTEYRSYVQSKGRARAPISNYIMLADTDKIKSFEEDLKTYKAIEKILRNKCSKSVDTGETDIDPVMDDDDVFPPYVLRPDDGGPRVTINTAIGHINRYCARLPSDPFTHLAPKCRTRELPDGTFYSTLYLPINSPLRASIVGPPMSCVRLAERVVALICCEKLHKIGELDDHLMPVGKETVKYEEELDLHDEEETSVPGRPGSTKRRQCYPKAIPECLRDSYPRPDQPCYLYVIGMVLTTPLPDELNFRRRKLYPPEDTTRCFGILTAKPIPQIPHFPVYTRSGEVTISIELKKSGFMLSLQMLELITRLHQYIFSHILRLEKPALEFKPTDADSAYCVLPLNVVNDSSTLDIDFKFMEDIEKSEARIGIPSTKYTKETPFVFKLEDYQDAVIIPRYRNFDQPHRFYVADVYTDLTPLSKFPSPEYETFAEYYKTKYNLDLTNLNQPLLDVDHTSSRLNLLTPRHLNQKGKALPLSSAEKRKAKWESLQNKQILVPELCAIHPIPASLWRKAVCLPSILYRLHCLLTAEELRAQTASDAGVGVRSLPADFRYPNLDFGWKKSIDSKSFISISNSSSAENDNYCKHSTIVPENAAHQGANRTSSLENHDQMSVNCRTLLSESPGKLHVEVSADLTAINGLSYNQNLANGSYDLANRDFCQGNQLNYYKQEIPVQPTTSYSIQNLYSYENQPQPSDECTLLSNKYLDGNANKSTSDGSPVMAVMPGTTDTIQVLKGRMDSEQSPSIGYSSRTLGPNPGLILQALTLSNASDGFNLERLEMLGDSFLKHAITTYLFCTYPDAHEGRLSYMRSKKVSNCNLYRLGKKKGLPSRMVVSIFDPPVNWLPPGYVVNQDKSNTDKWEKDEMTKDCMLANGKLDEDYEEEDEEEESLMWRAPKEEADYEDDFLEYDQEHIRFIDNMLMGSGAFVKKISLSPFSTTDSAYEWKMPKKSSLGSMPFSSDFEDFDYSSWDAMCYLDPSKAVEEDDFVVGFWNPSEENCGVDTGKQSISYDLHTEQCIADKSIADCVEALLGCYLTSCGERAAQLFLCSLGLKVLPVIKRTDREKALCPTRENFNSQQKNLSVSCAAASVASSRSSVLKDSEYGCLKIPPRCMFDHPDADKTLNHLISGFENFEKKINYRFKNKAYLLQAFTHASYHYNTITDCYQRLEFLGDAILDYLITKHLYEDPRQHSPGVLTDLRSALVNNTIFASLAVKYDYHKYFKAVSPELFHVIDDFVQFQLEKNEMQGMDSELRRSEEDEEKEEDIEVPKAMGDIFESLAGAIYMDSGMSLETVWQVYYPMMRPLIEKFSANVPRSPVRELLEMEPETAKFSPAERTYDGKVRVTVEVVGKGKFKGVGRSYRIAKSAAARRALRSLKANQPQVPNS

Row | Structure (SMILES) | z-score
1 | COc1ccccc1C1CCN(S(=O)(=O)c2ccc(Oc3c(Cl)cccc3[N+](=O)[O-])cc2)CC1 | 1.46 (inactive)
2 | Cc1cc(=O)[nH]c(SCc2ccc(Cl)cc2)n1 | 0.25 (inactive)
3 | Cc1nc2ccccc2n1CCOc1ccc(Cl)cc1 | 0.74 (inactive)
4 | COC(=O)c1c(NC(=O)CCCOc2ccc(Cl)cc2)sc2c1CCCC2 | 4.01 (active)
5 | Cc1cccc(NC(c2cccc(F)c2)c2ccc3ccc(C)nc3c2O)n1 (centres undefined) | 0.62 (inactive)
6 | N#C/C(=C\N1CCOCC1)S(=O)(=O)Cc1ccc(Cl)cc1 | -1.52 (inactive)
7 | CCOC(=O)N1CCc2c(sc3c2C(=O)NC(c2ccccc2F)N3)C1 (centres undefined) | 1.08 (inactive)
8 | CCOC(=O)C1=C(O)CSC1=Nc1ccc(F)cc1 | 2.03 (inactive)
9 | Cc1nc2ccccc2c2c1C(=O)N(c1ccc(C(=O)OCC(=O)c3ccccc3)cc1)C2=O | 0.06 (inactive)
10 | CCOC(=O)Cc1csc(NC(=O)Nc2ccccc2)n1 | -0.51 (inactive)
11 | CC(=O)C(Cc1ccc([N+](=O)[O-])cc1)(Cc1c(F)cccc1Cl)C(C)=O | 3.5 (active)
12 | COc1ccc(NC(=O)NCc2c(-c3ccccc3)noc2C)cc1OC1CCCC1 | -0.22 (inactive)
13 | C/C(=N\OC(=O)c1ccc(Cl)cc1)c1nnn(-c2cc(C(F)(F)F)cc(C(F)(F)F)c2)c1C | 0.47 (inactive)
14 | CS(=O)(=O)n1nc(-c2ccccc2)nc1NCc1ccco1 | 4.95 (active)
15 | Cc1cc(-c2ccccc2)n2nc(C)cc2n1 | 0.05 (inactive)
16 | c1ccc(Nc2ncnc3sc(-c4ccccc4)cc23)cc1 | 0.51 (inactive)
17 | O=C(CSc1nnc(-c2ccco2)c(-c2ccco2)n1)Nc1ccc(Br)cc1 | -1.71 (inactive)
18 | c1ccc(C2=Nc3cccc4cccc(c34)N2)cc1 | -0.61 (inactive)
19 | O=C(NC(=O)c1c(F)cccc1F)Nc1ccc(Br)cc1F | 0.21 (inactive)
20 | FC(F)(F)c1cccc(NC(=S)NNc2nccc(C(F)(F)F)n2)c1 | 3.39 (active)
21 | CCn1c(C(O)c2ccc(C(C)C)cc2)nc2ccccc21 (centres undefined) | 1.03 (inactive)
22 | COC(=O)c1c(C)oc2ccc(NS(=O)(=O)c3cccc4cccnc34)cc12 | 3.25 (active)
23 | CCOc1ccccc1C1C2=C(CCCC2=O)Nc2nnnn21 (centres undefined) | 2.2 (inactive)
24 | COCCOC(=O)c1c(C)oc2ccc(NS(=O)(=O)c3ccc(Cl)cc3)cc12 | -0.11 (inactive)
25 | COc1cccc(C2Nc3cccc4cccc(c34)N2)c1OC | 3.14 (active)

Row | Structure (SMILES) | z-score
26 | CCOC(=O)Cc1nnc2c(Nc3cccc(Br)c3)nc3nonc3n12 | 3.07 (active)
27 | O=c1ccn(C2CCCO2)c(=O)n1Cc1ccccc1F (centres undefined) | 0.96 (inactive)
28 | O=C1C(=O)N(CCCn2ccnc2)C(c2ccncc2)/C1=C(\O)c1ccc(Cl)cc1 (centres undefined) | 1.19 (inactive)
29 | Cc1cccc(C)c1NC(=S)N1CCc2ccccc2C1 | -2.91 (inactive)
30 | COc1ccc(COC(=O)C2=C(C)NC3=C(C(=O)CCC3)C2c2ccc(Br)cc2)cc1 (centres undefined) | 0.32 (inactive)
31 | COc1ccc(O)c(C2=NN3C(C2)c2cccc(OC)c2OC3c2ccccc2)c1 (centres undefined) | 1.51 (inactive)
32 | FC(F)(F)c1ccnc(NCCNc2nccc(C(F)(F)F)n2)c1 | -0.42 (inactive)
33 | COCc1cc(C)nc(Nc2ccc(C)cc2)c1C#N | -0.19 (inactive)
34 | CC(C)(C)OC(=O)n1ccc2cc(Br)ccc21 | 3.27 (active)
35 | CC(=O)N1[C@@H](c2ccc(C)cc2)SC(C)(C)[C@@H]1C(=O)O | 4.5 (active)
36 | Cc1ccc2nsnc2c1S(=O)(=O)N1CCCC1C(=O)O (centres undefined) | -1.03 (inactive)
37 | Fc1ccc(Nc2nnns2)cc1 | 2.65 (inactive)
38 | COc1cc(OC)cc(-c2nc(-c3ccc(-c4ccccc4)nc3OC)no2)c1 | 1.1 (inactive)
39 | CCn1c2c(c(=O)[nH]c1=O)C(c1ccccc1OC)C1=C(N2)c2ccccc2C1=O (centres undefined) | 2.33 (inactive)
40 | COc1nc(NC(C)(C)C)nc(Oc2ccc(=O)[nH]n2)n1 | -0.91 (inactive)
41 | Cc1cc(C)n(C(C)C(=O)Nc2ccc(F)cc2)c(=O)n1 (centres undefined) | 2.63 (inactive)
42 | CCCCC#Cc1cncc(C(=O)O)c1 | 0.66 (inactive)
43 | Cc1ccc(S(=O)(=O)Nc2cccc(CCc3ccccn3)c2)cc1 | -0.8 (inactive)
44 | O=C1COCC(=O)N1c1ccc2c(c1)OCO2 | 3.01 (active)
45 | COc1ccc(OCCn2cc(C(=O)C3CC3)c3ccccc32)cc1 | 3.94 (active)
46 | C/C(=N\NC1=NCCCN1)c1ccc(Cl)cc1 | -0.42 (inactive)
47 | CC(C)N(CCC#N)CN1C(=O)c2ccccc2C1=O | 1.63 (inactive)
48 | CCOC(=O)C1=C(c2ccccc2)Nc2nc3ccccc3n2C1c1ccc(O)c(OCC)c1 (centres undefined) | -6.05 (inactive)
49 | ONC(=Nc1cccc(Cl)c1)c1ccccc1 | 0.78 (inactive)
50 | CC(C)(C)NC(=O)NCCCN1CCOCC1 | 0.22 (inactive)

Row | Structure (SMILES) | z-score
51 | CCS(=O)(=O)n1nc(-c2ccccc2)nc1SCc1ccccc1 | 3.99 (active)
52 | c1ccc(NCc2ccc3c(c2)OCO3)nc1 | -1.56 (inactive)
53 | Cc1cc(C)cc(Oc2coc3cc(OCC(=O)O)ccc3c2=O)c1 | -0.66 (inactive)
54 | Cc1noc(C)c1S(=O)(=O)N(C)C1CCCCC1 | 0.73 (inactive)
55 | O=C(Nc1cc(C(F)(F)F)cc(C(F)(F)F)c1)c1csc([N+](=O)[O-])c1 | 1.87 (inactive)
56 | O=C(CS(=O)(=O)c1ccc(C(F)(F)F)cn1)NNC(=O)c1ccccc1 | 0.59 (inactive)
57 | CCOc1ccccc1C1Nc2c(C)cccc2-c2cc(C)nn21 (centres undefined) | 4.42 (active)
58 | O=C(c1cccn1-c1ccc(F)cc1)C(F)(F)F | -0.2 (inactive)
59 | Cc1[nH]c2ccccc2c1C1(O)C(=O)Nc2ccccc21 (centres undefined) | 0.91 (inactive)
60 | Cc1ccc(C(=O)CC2(O)C(=O)N(CN3CCCCC3)c3ccc(Br)cc32)cc1 (centres undefined) | 0.51 (inactive)
61 | COc1ccc2cc(S(=O)(=O)N3CCN(C(c4ccccc4)c4ccccc4)CC3)ccc2c1 | 0.57 (inactive)
62 | O=C(c1cccs1)N1CCN(Cc2ccc3c(c2)OCO3)CC1 | 0.63 (inactive)
63 | C=CCn1c(SCc2nc3ccccc3[nH]2)nnc1-c1ccccc1 | 4.03 (active)
64 | CCOC(=O)c1c(C)[nH]c(=O)c([N+](=O)[O-])c1O | 0.2 (inactive)
65 | CC1(C)Cc2c(sc3ncn4nc(-c5ccco5)nc4c23)C(C)(C)N1 | 0.09 (inactive)
66 | O=S(=O)(c1cccc(-c2cn3ccccc3n2)c1)N1CCCC1 | -0.49 (inactive)
67 | C=CCSc1nc(Nc2ccc(Cl)cc2)c2cnc(N3CCOCC3)nc2n1 | 0.68 (inactive)
68 | CC(C)NC(=O)NNc1cc(N(C)C)c(C#N)c(N(C)C)n1 | -3.01 (inactive)
69 | CC(=O)/C(=C\N=S(C)(=O)c1ccc(C)cc1)S(=O)(=O)c1ccc(Cl)cc1 (centres undefined) | -3.56 (inactive)
70 | NC1=NC(c2cc(F)cc(F)c2)n2c(nc3ccccc32)N1 (centres undefined) | -1.88 (inactive)
71 | Cc1ccc(C(=O)Nc2ccccc2Sc2nc3ccccc3c(C)c2C#N)cc1 | -1.01 (inactive)
72 | O=C(NCCc1c[nH]c2ccccc12)C(=O)NCC1CCCO1 (centres undefined) | -1.03 (inactive)
73 | Cc1onc(-c2c(Cl)cccc2Cl)c1C(=O)NN(C)c1ccc([N+](=O)[O-])cn1 | 0.9 (inactive)
74 | Cc1c(Cc2c(F)cccc2Cl)c(=O)oc2cc(OC(=O)c3ccccc3Cl)ccc12 | -0.2 (inactive)
75 | Cc1ccc(S(=O)(=O)NC(=O)Nc2nc(-c3ccc(F)c(F)c3)cs2)cc1 | -0.18 (inactive)

Row | Structure (SMILES) | z-score
76 | O=C(Cn1nc(C(F)(F)F)c2c1CCCC2)Nc1ccc(Cl)cc1 | 1.11 (inactive)
77 | CCCOC(=O)C1=C(C)Nc2nnnn2C1c1cc(Br)ccc1OC (centres undefined) | 3.54 (active)
78 | CC1=C(C(=O)OC2CCCCC2)C(c2cccnc2)C2=C(CCCC2=O)N1 (centres undefined) | -0.48 (inactive)
79 | O=C(c1cccs1)c1nn(-c2ccccc2)c2nc(=O)c(Cc3ccc(Cl)cc3)nn12 | -0.23 (inactive)
80 | Cn1nccc1NC(=O)CC(CC(=O)O)c1ccccc1 (centres undefined) | -0.73 (inactive)
81 | CCOC(=O)C1=C(N)Oc2c(Br)cc(Cl)cc2C1C(C#N)C(=O)OCC (centres undefined) | 2.22 (inactive)
82 | O=C(Nc1ccc2c(c1)OCC1CCCN21)C1=Cc2ccccc2OC1 (centres undefined) | 4.37 (active)
83 | COC(=O)c1ccccc1N(C)C(=O)c1cc(OC)c(OC)c(OC)c1 | -0.98 (inactive)
84 | Cc1ccc(S(=O)(=O)Nc2ccc(F)cc2NS(=O)(=O)c2ccc(C)cc2)cc1 | 15.1 (active)
85 | CSc1scc(NC(=O)Nc2cc(Cl)cc(Cl)c2)c1S(=O)(=O)C(C)C | 30.2 (active)
86 | CCOC(=O)c1c(C)n(CCOc2ccc(F)cc2)c2ccc(O)cc12 | 4.76 (active)
87 | COc1cc(OC)cc(-c2nc3n(n2)C(c2ccc(OC)c(OC)c2)C2=C(CC(C)(C)CC2=O)N3)c1 (centres undefined) | 0.99 (inactive)
88 | CSc1ccc(C2C(C(=O)OCC3CCCO3)=C(C)NC3=C2C(=O)CC(C)(C)C3)cc1 (centres undefined) | 0.6 (inactive)
89 | NNC(=O)Cn1nnc(-c2cccc(Cl)c2Cl)n1 | 7.9 (inactive)
90 | CCc1ccc(C(=O)/C=C/Sc2ccccn2)cc1 | 4.22 (active)
91 | O=C(O)CC1S/C(=N\N=C\c2ccco2)NC1=O (centres undefined) | -0.87 (inactive)
92 | COCCCNC(=O)Cn1cc(C(=O)C2CC2)c2ccccc21 | 1.99 (inactive)
93 | O=C(Nc1sc2c(c1C(=O)O)CCCC2)c1cc2ccccc2o1 | 0.75 (inactive)
94 | Cc1ccc2nc(-c3cccnc3)[nH]c2c1 | -0.74 (inactive)
95 | O=C1C(=O)N(CCCN2CCOCC2)C(c2ccco2)/C1=C(\O)c1ccc(F)cc1 (centres undefined) | 2.92 (inactive)
96 | O=C1C(=O)N(CCCn2ccnc2)C(c2ccco2)/C1=C(\O)c1ccccc1 (centres undefined) | 2.79 (inactive)
97 | Nc1nc(COc2ccccc2Cl)ncc1S(=O)(=O)c1ccccc1 | -2.39 (inactive)
98 | Cn1c(SCC(=O)Nc2cccc(C(F)(F)F)c2)nnc1SCC(=O)Nc1cccc(C(F)(F)F)c1 | -0.05 (inactive)
99 | O=C(Oc1ccc(Cl)cc1Cl)c1ccc(Cl)cc1[N+](=O)[O-] | 4.36 (active)
